For assay [1], the target named is Thyrotropin-releasing hormone receptor (Homo sapiens) (UniProt P34981). The assay can be described thus: qHTS assay to identify small molecule agonists of the thyrotropin-releasing hormone receptor (TRHR) signaling pathway (AID 1346891; calls by dose curve;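 also: HEK293 cells expressing TRHR with calcium dye readout; series mostly up to about 58 µM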). The method, boiled down: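 Overnight-plated (18 h, 37 °C, 5% CO2) TRHR-Hek293 cells; 2 h calcium dye at 37 °C; compound in DMSO; 3-min kinetic fluorescence read.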
Thyrotropin-releasing hormone receptor (Homo sapiens), sequence (P34981 whole entry, looked up): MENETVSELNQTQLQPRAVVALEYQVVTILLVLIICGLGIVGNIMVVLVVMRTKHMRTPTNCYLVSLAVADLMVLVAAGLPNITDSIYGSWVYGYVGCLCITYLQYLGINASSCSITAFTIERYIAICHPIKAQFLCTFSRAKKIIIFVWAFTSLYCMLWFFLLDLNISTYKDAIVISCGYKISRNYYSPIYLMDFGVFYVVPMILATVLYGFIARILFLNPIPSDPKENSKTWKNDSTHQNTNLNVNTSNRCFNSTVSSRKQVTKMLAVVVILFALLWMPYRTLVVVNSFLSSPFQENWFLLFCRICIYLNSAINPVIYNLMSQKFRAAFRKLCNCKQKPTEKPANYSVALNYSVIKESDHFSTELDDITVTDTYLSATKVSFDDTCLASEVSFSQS
For orientation: qHTS replaces the single test concentration by a dilution series.

Assay [2] in a line: Human pregnane X receptor (PXR) small molecule agonists, qHTS cell viability counter screen (AID 1346977). Also: nearly all actives have a fitted effect of over 50% in size. Also: potency is read from the fitted curve at half-maximal effect. In a few lines: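 After a 5hr pre-incubation, PXR-Luc HepG2 cells received compounds plus positive control in DMSO and were kept 24hr at 37C. Cell viability was quantified by fluorescence from CellTiter-Fluor added for the final hour.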
Assay [3] in a line: Caspase-3/7 induction in HepG2 cells by small molecules, qHTS assay (AID 1346978). Also: nearly all actives have a fitted effect of over 15% in size. In a few lines: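 Wild-type HepG2 cells (2,000/well) were settled 5 h at 37 C, 5% CO2, then exposed to compounds in DMSO for 17 h. Caspase-3/7 activity was read by luminescence 30 min after adding Caspase-Glo 3/7 reagent at room temperature.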
Assay [4] in a line: Caspase-3/7 induction in CHO-K1 cells by small molecules, qHTS assay (AID 1346980). Also: nearly all actives have a fitted effect of over 15% in size. In a few lines:
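Wild-type cells were seeded at 1,500 per well and settled 5 hr at 37 C, 5% CO2, then exposed to DMSO-dissolved compounds for 17 hr. Caspase-Glo 3/7 reagent was added, and luminescence was read after 30min at room temperature.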

Assay [5] is described as follows: Caspase-3/7 induction in HepG2 cells by small molecules, qHTS cell viability counter screen (AID 1346981). Also: nearly all actives have a fitted effect of over 30% in size. Also: potency is read from the fitted curve at half-maximal effect. As to activity change, negative = cytotoxicity: series mostly up to about 92 µM. In a few lines:
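In this quantitative HTS counter screen, compounds delivered in DMSO were left on unmodified HepG2 cells for 16 hr at 37 C. Viability was then determined fluorometrically with CellTiter-Fluor, in parallel with caspase-3/7 induction in the same wells.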

Assay [6] deals with Nuclear receptor subfamily 1 group I member 2 (Homo sapiens) (UniProt O75469). The assay can be described thus: Human pregnane X receptor (PXR) small molecule agonists, qHTS assay (AID 1346982). Also: nearly all actives have a fitted effect of over 35% in size. Also: potency is read from the fitted curve at half-maximal effect. The method, boiled down: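 Reporter HepG2 cells expressing PXR-Luc are cultured in charcoal-stripped FBS (5%), treated with compounds for 24 hr at 37 C, and assayed by ONE-Glo luminescence after 30 min at room temperature.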
Nuclear receptor subfamily 1 group I member 2 (Homo sapiens), sequence (O75469 whole entry, looked up): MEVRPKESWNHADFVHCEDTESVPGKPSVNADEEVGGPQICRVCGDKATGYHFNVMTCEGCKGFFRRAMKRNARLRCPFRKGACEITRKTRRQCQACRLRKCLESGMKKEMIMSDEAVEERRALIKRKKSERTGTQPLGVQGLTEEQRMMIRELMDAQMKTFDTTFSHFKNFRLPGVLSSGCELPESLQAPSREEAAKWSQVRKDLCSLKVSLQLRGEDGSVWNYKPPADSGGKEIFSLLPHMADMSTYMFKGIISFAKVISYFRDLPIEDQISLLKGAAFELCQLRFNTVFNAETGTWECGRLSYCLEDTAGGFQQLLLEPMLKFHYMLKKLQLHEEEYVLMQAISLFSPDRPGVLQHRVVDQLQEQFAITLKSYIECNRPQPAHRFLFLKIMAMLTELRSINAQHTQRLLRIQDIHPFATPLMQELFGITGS

For assay [7], the target named is Cytochrome P450 2C19 (Homo sapiens) (UniProt P33261). The assay can be described thus: Cytochrome P450 Family 2 Subfamily C Member 19 (CYP2C19) small molecule antagonists: luciferase reporter qHTS assay (AID 1671197). Also: nearly all actives have a fitted effect of over 65% in size. Also: potency is read from the fitted curve at half-maximal effect. As to activity change, negative = inhibition: series mostly up to about 120 µM. The method, boiled down: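 Luminescent readout of CYP2C19 activity: luciferin product detected 20 min after adding detection reagent. Before that, compound and enzyme-substrate mix preincubated 10 min at room temperature; NADPH-regenerating system started a 1 h, 37C reaction. Ketoconazole as positive control.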
Cytochrome P450 2C19 (Homo sapiens), sequence (P33261 whole entry, looked up): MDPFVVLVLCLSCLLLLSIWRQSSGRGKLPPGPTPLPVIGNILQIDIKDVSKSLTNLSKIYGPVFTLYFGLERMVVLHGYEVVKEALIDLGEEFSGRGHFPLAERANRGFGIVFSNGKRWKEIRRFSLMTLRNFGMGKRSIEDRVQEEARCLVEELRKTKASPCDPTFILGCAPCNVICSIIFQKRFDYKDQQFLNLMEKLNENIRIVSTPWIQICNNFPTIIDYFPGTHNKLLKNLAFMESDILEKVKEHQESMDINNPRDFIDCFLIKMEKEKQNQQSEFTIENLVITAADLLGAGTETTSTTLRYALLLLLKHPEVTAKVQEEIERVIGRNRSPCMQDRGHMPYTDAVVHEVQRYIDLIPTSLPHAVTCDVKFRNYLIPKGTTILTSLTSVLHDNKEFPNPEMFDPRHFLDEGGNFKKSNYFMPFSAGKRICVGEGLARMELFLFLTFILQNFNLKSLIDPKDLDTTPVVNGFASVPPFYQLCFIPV

Assay [8] addresses Cytochrome P450 2C9 (Homo sapiens) (UniProt P11712). The assay can be described thus: Cytochrome P450 Family 2 Subfamily C Member 9 (CYP2C9) small molecule antagonists: luciferase reporter qHTS assay (AID 1671198). Also: nearly all actives have a fitted effect of over 50% in size. Also: potency is read from the fitted curve at half-maximal effect. As to activity change, negative = inhibition: series mostly up to about 120 µM. In a few lines: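 CYP2C9 activity was measured with a P450-Glo proluciferin substrate. Enzyme–substrate mix was held with compound for 10 min at room temperature, then NADPH regeneration solution was added for 1 h at 37C. Luciferin product was read as luminescence.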

The target of assay [9] is Cytochrome P450 1A2 (Homo sapiens) (UniProt P05177). The assay can be described thus: Cytochrome P450 Family 1 Subfamily A Member 2 (CYP1A2) small molecule antagonists: luciferase reporter qHTS assay (AID 1671199). Also: nearly all actives have a fitted effect of over 50% in size. Also: potency is read from the fitted curve at half-maximal effect. As to activity change, negative = inhibition: series mostly up to about 120 µM. In a few lines:
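Steps: enzyme-substrate mix dispensed; test compounds and furafylline control pinned in; 10 min room temperature; NADPH regeneration solution added, 1 h; reaction stopped with luciferin detection reagent; luminescence read after 20 min.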
A general note: Reporter assays use an easily measured gene product as a stand-in for the process of interest.

Assay [10] has as its target Voltage-gated inwardly rectifying potassium channel KCNH2 (Homo sapiens) (UniProt Q12809). The assay can be described thus: Human Ether-a-go-go-Related Gene (hERG) channel small molecule antagonists: fluorescence cell-based qHTS assay (AID 1671200).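 Also: hERG-expressing U2OS cells given a thallium stimulus after FluxOR II dye loading; series mostly up to about 77 µM; nearly all actives have a fitted effect of over 50% in size.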 In a few lines:
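Cell line hERG-U2OS; dye FluxOR II, 1 h RT dark; Tl+ stimulus; ex 480/em 540 nm, read each second for 2 min.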

In assay [11] the target is Cytochrome P450 3A4 (Homo sapiens) (UniProt P08684). The assay can be described thus: Cytochrome P450 Family 3 Subfamily A Member 4 (CYP3A4) small molecule antagonists: luciferase reporter qHTS assay (AID 1671201). Also: nearly all actives have a fitted effect of over 50% in size. Also: potency is read from the fitted curve at half-maximal effect. As to activity change, negative = inhibition: series mostly up to about 120 µM. In a few lines: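 Room-temperature assay throughout: 10 min compound–enzyme/substrate preincubation, 1 h reaction after NADPH regeneration solution, 20 min detection. Luciferin formed from proluciferin substrate is quantified by luminescence.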
Cytochrome P450 3A4 (Homo sapiens), sequence (P08684 whole entry, looked up): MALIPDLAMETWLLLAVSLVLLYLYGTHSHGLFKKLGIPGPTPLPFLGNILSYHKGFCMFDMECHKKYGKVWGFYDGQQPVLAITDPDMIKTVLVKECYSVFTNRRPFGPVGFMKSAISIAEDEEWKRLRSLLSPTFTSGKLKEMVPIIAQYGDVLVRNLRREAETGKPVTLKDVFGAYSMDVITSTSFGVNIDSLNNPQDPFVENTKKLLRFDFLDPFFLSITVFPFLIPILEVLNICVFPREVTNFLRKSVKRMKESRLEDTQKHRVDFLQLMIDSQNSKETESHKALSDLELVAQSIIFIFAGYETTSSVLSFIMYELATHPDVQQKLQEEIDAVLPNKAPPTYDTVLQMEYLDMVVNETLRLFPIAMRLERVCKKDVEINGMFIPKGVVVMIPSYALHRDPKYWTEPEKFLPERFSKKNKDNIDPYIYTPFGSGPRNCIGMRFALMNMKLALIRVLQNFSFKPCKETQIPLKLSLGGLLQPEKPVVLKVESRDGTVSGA

For assay [12], the target named is Cytochrome P450 2D6 (Homo sapiens) (UniProt P10635). The assay can be described thus: Cytochrome P450 Family 2 Subfamily D Member 6 (CYP2D6) small molecule antagonists: luciferase reporter qHTS assay (AID 1671196). Also: nearly all actives have a fitted effect of over 50% in size. Also: potency is read from the fitted curve at half-maximal effect. As to activity change, negative = inhibition: series mostly up to about 120 µM. In a few lines:
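Test chemicals meet CYP2D6 plus proluciferin substrate (10 min, RT); NADPH regenerating solution then drives turnover for 1 h. Detection reagent halts the reaction; luminescence measured after 20 min.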

The target in assay [13] is Nuclear receptor subfamily 1 group I member 2 (Rattus norvegicus) (UniProt Q9R1A7). The assay can be described thus: Rat pregnane X receptor (rPXR) activation by small molecules, qHTS assay (AID 1346983). Also: nearly all actives have a fitted effect of over 20% in size. The settings on record: rPXR luciferase reporter cells, One-Glo luminescence, 24 h; max activation: active compounds read high. In a few lines: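 Cell-based rPXR luciferase reporter assay, 2,000 cells per well, rested 5hr at 37 C before compound addition in DMSO, then 24 hr at 37 C. One-Glo reagent was added and luminescence read after 30 min at room temperature.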
Nuclear receptor subfamily 1 group I member 2 (Rattus norvegicus), sequence (Q9R1A7 whole entry, looked up): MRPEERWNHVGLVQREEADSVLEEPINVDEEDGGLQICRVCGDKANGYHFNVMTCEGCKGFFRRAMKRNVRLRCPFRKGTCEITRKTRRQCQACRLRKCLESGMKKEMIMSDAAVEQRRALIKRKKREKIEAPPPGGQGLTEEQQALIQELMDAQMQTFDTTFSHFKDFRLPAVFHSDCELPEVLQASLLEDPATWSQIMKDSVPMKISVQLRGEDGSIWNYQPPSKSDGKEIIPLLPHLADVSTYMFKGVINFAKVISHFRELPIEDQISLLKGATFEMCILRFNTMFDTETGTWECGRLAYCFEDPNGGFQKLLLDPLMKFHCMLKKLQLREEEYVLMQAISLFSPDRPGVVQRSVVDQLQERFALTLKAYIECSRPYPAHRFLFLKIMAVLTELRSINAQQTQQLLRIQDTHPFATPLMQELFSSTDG

Unmarked numbers belong to inactive results. Results filed as inconclusive are left out. Active and inactive are the calls of the source. Unless noted, calls follow the shape of the dose curve; as a rule, active = well fitted curve in the direction sought with a large enough effect in the repeat runs; inconclusive = weak or mixed curves; inactive = no such curve, though single readings can be large; an effect the other way counts as inactive or inconclusive.
% is scaled to controls: 0 for no effect and ±100 for the full control effect.

Cytochrome P450 1A2 (Homo sapiens), sequence (P05177 whole entry, looked up): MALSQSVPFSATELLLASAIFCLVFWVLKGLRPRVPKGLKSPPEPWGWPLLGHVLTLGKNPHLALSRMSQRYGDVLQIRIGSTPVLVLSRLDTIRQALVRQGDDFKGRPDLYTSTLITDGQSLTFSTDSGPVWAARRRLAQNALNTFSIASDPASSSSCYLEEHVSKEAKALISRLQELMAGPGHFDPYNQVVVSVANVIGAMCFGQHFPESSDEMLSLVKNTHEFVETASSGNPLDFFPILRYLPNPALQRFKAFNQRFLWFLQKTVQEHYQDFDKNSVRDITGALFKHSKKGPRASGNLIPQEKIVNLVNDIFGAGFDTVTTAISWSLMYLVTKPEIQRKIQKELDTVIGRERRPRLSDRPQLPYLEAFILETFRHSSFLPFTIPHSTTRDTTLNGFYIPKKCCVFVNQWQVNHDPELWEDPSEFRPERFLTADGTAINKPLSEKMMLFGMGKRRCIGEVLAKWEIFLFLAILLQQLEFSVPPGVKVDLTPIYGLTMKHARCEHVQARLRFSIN
Cytochrome P450 2C9 (Homo sapiens), sequence (P11712 whole entry, looked up): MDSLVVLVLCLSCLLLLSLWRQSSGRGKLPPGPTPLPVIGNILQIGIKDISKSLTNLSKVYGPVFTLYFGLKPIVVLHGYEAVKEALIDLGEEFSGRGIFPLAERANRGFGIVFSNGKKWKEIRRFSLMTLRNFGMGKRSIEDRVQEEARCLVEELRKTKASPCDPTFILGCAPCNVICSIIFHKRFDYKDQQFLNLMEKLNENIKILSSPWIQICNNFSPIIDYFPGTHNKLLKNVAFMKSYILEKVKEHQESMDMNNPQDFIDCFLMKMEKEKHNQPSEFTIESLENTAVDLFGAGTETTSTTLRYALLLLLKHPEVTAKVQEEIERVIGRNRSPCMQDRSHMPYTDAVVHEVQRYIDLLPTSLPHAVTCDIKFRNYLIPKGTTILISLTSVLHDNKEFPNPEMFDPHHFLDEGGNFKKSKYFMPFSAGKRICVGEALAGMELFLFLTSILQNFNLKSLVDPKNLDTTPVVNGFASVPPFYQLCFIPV
Cytochrome P450 2D6 (Homo sapiens), sequence (P10635 whole entry, looked up): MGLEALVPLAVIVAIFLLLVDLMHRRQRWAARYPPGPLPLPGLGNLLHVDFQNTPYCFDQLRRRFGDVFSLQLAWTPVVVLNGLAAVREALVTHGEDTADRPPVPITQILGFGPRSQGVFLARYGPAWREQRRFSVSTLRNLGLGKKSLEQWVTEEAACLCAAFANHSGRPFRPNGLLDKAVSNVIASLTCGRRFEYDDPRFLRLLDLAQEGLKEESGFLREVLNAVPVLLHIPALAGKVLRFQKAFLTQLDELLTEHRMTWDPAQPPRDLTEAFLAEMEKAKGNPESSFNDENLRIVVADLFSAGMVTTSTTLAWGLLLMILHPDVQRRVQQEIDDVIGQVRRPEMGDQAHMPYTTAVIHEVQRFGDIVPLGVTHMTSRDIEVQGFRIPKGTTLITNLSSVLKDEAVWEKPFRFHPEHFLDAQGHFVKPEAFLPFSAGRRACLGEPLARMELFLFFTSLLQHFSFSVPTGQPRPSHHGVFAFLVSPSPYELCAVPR
Voltage-gated inwardly rectifying potassium channel KCNH2 (Homo sapiens), sequence (Q12809 whole entry, looked up): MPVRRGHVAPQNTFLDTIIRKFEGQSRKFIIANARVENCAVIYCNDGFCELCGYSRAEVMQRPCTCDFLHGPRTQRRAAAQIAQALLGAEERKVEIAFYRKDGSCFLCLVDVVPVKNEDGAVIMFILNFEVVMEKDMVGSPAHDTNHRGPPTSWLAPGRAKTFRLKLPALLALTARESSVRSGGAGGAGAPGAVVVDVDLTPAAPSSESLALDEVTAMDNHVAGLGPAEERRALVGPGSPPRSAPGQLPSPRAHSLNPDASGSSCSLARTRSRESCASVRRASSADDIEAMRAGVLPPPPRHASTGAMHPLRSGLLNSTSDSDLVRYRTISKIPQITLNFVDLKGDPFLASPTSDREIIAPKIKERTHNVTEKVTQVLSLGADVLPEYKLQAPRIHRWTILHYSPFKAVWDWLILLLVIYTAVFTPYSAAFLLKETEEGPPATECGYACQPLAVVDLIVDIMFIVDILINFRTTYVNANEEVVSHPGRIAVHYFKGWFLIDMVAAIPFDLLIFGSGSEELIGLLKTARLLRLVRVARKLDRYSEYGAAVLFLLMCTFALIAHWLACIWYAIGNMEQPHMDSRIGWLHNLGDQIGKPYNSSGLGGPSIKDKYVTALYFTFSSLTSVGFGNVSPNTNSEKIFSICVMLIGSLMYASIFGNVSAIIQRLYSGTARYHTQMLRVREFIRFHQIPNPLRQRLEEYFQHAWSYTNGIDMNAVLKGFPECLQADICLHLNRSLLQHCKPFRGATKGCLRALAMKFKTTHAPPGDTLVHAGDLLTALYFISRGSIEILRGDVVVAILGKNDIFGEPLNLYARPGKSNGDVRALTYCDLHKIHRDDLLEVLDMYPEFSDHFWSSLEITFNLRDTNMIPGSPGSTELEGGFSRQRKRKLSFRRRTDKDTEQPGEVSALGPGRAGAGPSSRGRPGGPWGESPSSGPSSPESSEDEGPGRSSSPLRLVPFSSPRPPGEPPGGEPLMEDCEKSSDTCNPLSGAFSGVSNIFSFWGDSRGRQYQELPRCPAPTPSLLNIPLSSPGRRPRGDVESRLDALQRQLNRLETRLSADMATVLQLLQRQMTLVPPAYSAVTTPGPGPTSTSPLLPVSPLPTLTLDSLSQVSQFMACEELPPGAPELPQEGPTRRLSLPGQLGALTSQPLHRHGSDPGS

For `O=P(O)(O)Oc1ccccc1`, the compound was called inactive in assay [1] and in assay [4]. Also, the Potency result in [2], in assay [3], in assay [5], in assay [6], in assay [7] and in assay [8] was “inactive” throughout. Further, the Potency entry in [9], in assay [10] and in [11] was “inactive” each time.
Turning to `CCCCCCC(O)CCCCCCCCCCC(=O)OC` (stereo not drawn), the call in assay [1] and in [4] was inactive. Further, the Potency result in assay [2], in [3], in assay [5], in [6], in assay [12] and in assay [7] was “inactive” in each case. In addition, the Potency entry in [9] and in assay [11] was “inactive” each time. Also, the Potency in assay [8] was 35.6 µM (active).
For the compound `Nc1nc(-c2ccc([N+](=O)[O-])cc2)cs1`, the compound was classed as inactive in assay [1] and in [4]. Besides, the Potency entry in assay [2], in assay [3], in [12] and in [10] was “inactive” in each case. The Potency in [6] was 9.79 µM (active); in [7], 3.6 µM (active); in assay [9] it was 5.08 µM (active).
As to `CC(C)N(C)C`, the compound was called inactive in [1] and in [4]. Further, the Potency result in assay [2], in assay [3], in [5], in assay [6], in assay [12] and in assay [7] was “inactive” each time. In addition, the Potency entry in assay [8], in assay [9] and in assay [11] was “inactive” each time.
Consider `CCCCCCCCCCCCCCN(C)C`, for which the activation was 1.06% [at 11.8 µM] in assay [1] and 8.78% [at 19 µM] in [6]. Moreover, the results for the activity change, negative = cytotoxicity in assay [2] and in assay [5] were 0.682% [at 19 µM] and -7.71% [at 19 µM], respectively. Moreover, the caspase activation in assay [3] was 1.09% [at 19 µM]. The caspase-3/7 activation in [4] is -1.58% [at 19 µM]. Further, the activity change, negative = inhibition in [12] was -19.3% [at 23.6 µM]; in assay [8], -16.9% [at 23.6 µM]; in [10], -0.651% [at 15.8 µM].
As to `CC1C(C)(C)C2=C(C(=O)CCC2)C1(C)C` (stereo not drawn), the call in [1] and in [4] was inactive. Besides, the Potency entry in [2], in assay [3], in [5], in assay [6], in [12] and in [7] was “inactive” in each case. Further, the Potency entry in assay [8], in assay [10] and in [11] was “inactive” throughout.
`COC(CC(C)CCCC(C)(C)O)OC` (stereo not drawn): the compound was called inactive in [1] and in assay [4]. Moreover, the Potency result in assay [2], in assay [3], in assay [6] and in assay [10] was “inactive” each time. The Potency in assay [7] is 35.6 µM (active).
With `CO[C@@H]1[C@@H](OC)[C@H](C)[C@@](O)(CC(=O)O)O[C@H]1[C@H](C)[C@H]1O[C@@]2(CC[C@@](C)([C@H]3CC[C@@](C)([C@@H]4O[C@@H]([C@H]5O[C@](C)(O)[C@H](C)C[C@@H]5C)C[C@@H]4OC4C[C@H](OC)[C@@H](OC)[C@H](C)O4)O3)O2)C[C@H](O)[C@H]1C` (stereo partly drawn), the call in [1] and in [4] was inactive. For the same compound, the Potency in assay [2] is 3.35 µM (active); in [5] it was 3.76 µM (active). For the same compound, the Potency entry in assay [3], in [12], in assay [7], in [8] and in assay [9] was “inactive” each time.
Turning to `O=C(O)c1cccc(Oc2ccccc2)c1`, the compound was called inactive in [1] and in assay [4]. The Potency result in assay [2], in assay [3], in [5], in [6], in assay [12] and in [7] was “inactive” each time. Also, the Potency result in [9], in [10] and in [11] was “inactive” in each case.
Regarding `Cc1ccc2nc(N)[nH]c(=O)c2c1Sc1ccncc1`, the result in assay [1] and in [4] was inactive. The Potency result in assay [2], in assay [3], in [6] and in [10] was “inactive” each time. The max activation in assay [13] was -1.84%. Besides, the Potency in assay [12] was 15.5 µM (active); in [7], 1.55 µM (active); in assay [8], 5.49 µM (active); in assay [9], 2.88 µM (active).
Consider `COc1ccc(-n2nc(C(F)F)cc2-c2ccc(S(C)=O)cc2)cc1` (stereo not drawn), for which the compound was classed as inactive in assay [1] and in assay [4]. For the same compound, the Potency result in [2], in [3], in assay [5] and in [10] was “inactive” each time. Besides, the Potency was 30.6 µM (active) in assay [6]; 35.6 µM (active) in assay [12]; 2 µM (active) in assay [7]; 31.7 µM (active) in assay [8]; 31.7 µM (active) in assay [9]; 31.7 µM (active) in [11].
On to `Oc1ccc2c(c1)Cc1ccccc1-2`, for which the outcome in assay [1] and in assay [4] was inactive. The Potency result in assay [2], in [3], in [5], in assay [12], in [10] and in assay [11] was “inactive” in each case. Moreover, the Potency in assay [6] was 30.6 µM (active); in assay [7] it was 28.3 µM (active); in assay [8], 35.6 µM (active); in [9], 3.56 µM (active).
With `CCOCCC(=O)OCC`, the compound was classed as inactive in assay [1] and in [4]. For the same compound, the Potency entry in assay [2], in assay [3], in [5], in assay [6], in assay [12] and in assay [7] was “inactive” each time. Also, the Potency result in [8], in assay [10] and in [11] was “inactive” in each case.
For the compound `CC(C)COC(=O)c1ccc(O)cc1`, the compound was classed as inactive in [1] and in [4]. Moreover, the Potency entry in assay [2], in assay [3], in assay [5], in assay [10] and in assay [11] was “inactive” each time. The Potency was 3.06 µM (active) in [6], 3.17 µM (active) in assay [7], 25.2 µM (active) in assay [8] and 2.82 µM (active) in assay [9].
Turning to `C1CCCCC1`, the compound was classed as inactive in [1] and in assay [4]. In addition, the Potency result in [2], in assay [3], in assay [5], in assay [6], in assay [12] and in assay [7] was “inactive” each time. Besides, the Potency result in assay [8], in assay [9], in assay [10] and in assay [11] was “inactive” each time.
For `CCCc1nc2c(C)cc(-c3nc4ccccc4n3C)cc2n1Cc1ccc(-c2ccccc2C(=O)O)cc1`, the outcome in [1] and in [4] was inactive. Also, the Potency entry in assay [2], in assay [3], in assay [12] and in assay [9] was “inactive” each time. The max activation in assay [13] is -2.19%. The Potency in assay [7] and in assay [8] was 7.76 µM (active) throughout.
Turning to `CC1CCCO1` (stereo not drawn), the result in assay [1] and in [4] was inactive. Also, the Potency entry in [2], in assay [3], in [5], in assay [12], in assay [7] and in [8] was “inactive” each time. Besides, in assay [11], the Potency result is “inactive”.
As for `O=C(O)CN1C(=O)c2cccc3cccc(c23)C1=O`, the outcome in assay [1] and in assay [4] was inactive. Also, the Potency result in assay [2], in [3], in [5] and in assay [10] was “inactive” in each case. Also, the max activation in assay [13] is -2.76%.

These data come from PubChem BioAssay (Tox21).
